# From PubChem BioAssay
# KB-V1 MDR tox: KB-V1 MDR subline cytotoxicity; KB-V1 MDR cells viability, CellTiter-Glo, 72 h; Potency, µM (top dose mostly 46.1 µM), most hits filed as cytotoxic; hit rate 3.4% among 400,000; AID 1347076; further: potency means the concentration at half of the fitted maximal effect; nearly all actives have a fitted effect of over 60% in size
#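 Cells of the MDR subline KB-V1 are plated, dosed with compound at multiple concentrations, and incubated 72 h at 37 degrees C; CellTiter-Glo is then added and luminescence read after 10 min.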
# Giardia killer: Giardia lamblia killing; Giardia lamblia trophozoite viability; hit rate 0.15% among 340,000; activity change, % at 7.66 µM, hits read low; in the data active means activity change below about -80%; inconclusive means between about -30% and that limit;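 further: parasites exposed to compound for two days anaerobically before the ATP read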
#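 Trophozoite viability was measured as ATP-dependent luminescence, read 15-30 min after reagent addition. Before that, parasites at 100 cells/well were exposed to compounds for 48 h, anaerobically, at 37 deg C.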
# A549 tox-1: kills or reduces viability of A549 cells in Nrf2 counter-screen. A549 ARE-Fluc cells, CellTiter-Fluor viability, 18-24 h. Potency, µM (highest dose often 46 µM), without a hit: at the highest dose activity change, negative = cytotoxicity, usual class: inhibitors. hit rate 0.16% among 390,000. AID 504648; further: potency means the concentration at half of the fitted maximal effect
#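 A549 ARE-Fluc cells in 5% FBS OPTI-MEM, 5000 cells/well, rested 2 h then exposed to compounds in concentration-response for 18-24 h at 37 °C. Viability by CellTiter-Fluor fluorescence (Ex 405/Em 525) after 30 min; luciferase luminescence (BugLite, 15 min, RT) read afterwards.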
# KB-3-1 tox: kills parental KB-3-1 adenocarcinoma cells | Potency, µM (series often up to 46.1 µM), hits mostly cytotoxic | KB-3-1 viability, CellTiter-Glo ATP luminescence, 72 h | hit rate 1.4% among 400,000; further: potency means the concentration at half of the fitted maximal effect; nearly all actives have a fitted effect of over 60% in size
#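 Using CellTiter-Glo luminescence, growth of non-resistant KB-3-1 adenocarcinoma cells is assessed 72 h after pin-tool compound addition at 37 °C. Normalized responses across the concentration series yield fitted curves.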
# PI4K2A inh: inhibitors of human PI4K2A; AID 1346378; purified PI4K2A, ADP-Glo luminescence, 1 h; hits give low values; hit rate 0.13% among 420,000; activity change, negative = inhibition, % at 76.9 µM; Q9BTU6; in the data active means activity change below about -50%; inconclusive means mostly about -30% to -49%;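 further: -100% = wells without enzyme as full effect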
#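 PI4K2A activity was measured by ADP-Glo luminescence: enzyme (4 ug/mL stock) and phosphatidylinositol (1.2 mM stock) in Tris pH 7.5/MgCl2/EGTA/Triton X-100 buffer were reacted with ATP (300 microM stock) for one hour at ambient temperature.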
# Nrf2 block: Nrf2 pathway inhibition; Potency, µM (doses to about 46 µM), for inactives: top-dose activity change, negative = inhibition, hits mostly inhibitors; hit rate 2.1% among 360,000; A549 ARE-Fluc reporter, luciferase luminescence, 18-24 h; further: potency means the concentration at half of the fitted maximal effect; nearly all actives have a fitted effect of over 60% in size
#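 Nrf2 function is reported as luminescence of an ARE-controlled luciferase in A549 cells. Compounds were tested at several concentrations, and a CellTiter-Fluor read on the same wells flagged cytotoxicity.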
# FLuc counter 3: counter-screen for Nrf2 inhibitors: firefly luciferase enzyme inhibition; Potency, µM (series often up to 57.5 µM), without a hit: top-dose activity change, negative = inhibition, actives largely listed as inhibitors; shares compounds with Nrf2 block; hit rate 4% among 1,400; purified firefly luciferase, luminescence inhibition; further: potency means the concentration at half of the fitted maximal effect; nearly all actives have a fitted effect of over 65% in size
# Target sequence (P08659 whole entry, looked up): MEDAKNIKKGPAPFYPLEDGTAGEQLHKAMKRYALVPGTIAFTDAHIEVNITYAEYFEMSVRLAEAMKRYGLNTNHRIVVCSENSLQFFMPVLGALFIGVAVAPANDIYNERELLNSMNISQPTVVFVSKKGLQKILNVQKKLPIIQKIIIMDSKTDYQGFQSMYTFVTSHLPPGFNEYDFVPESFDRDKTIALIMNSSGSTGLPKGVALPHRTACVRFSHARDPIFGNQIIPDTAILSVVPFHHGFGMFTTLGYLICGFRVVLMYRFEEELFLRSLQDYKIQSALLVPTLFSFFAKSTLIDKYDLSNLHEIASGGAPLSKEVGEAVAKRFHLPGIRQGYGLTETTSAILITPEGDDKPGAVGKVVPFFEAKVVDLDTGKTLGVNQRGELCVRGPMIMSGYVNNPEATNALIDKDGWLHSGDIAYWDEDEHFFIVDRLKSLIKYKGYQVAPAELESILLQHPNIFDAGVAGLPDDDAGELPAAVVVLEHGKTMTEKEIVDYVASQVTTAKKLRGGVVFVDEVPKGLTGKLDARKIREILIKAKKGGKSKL
# A549 tox-2: A549 cytotoxicity, Nrf2 inhibitor counterscreen; hit rate 2% among 1,400; Potency, µM (doses to about 46.1 µM), without a hit: at the highest dose activity change, negative = cytotoxicity, most hits filed as inhibitors; shares compounds with Nrf2 block; A549 ARE-Fluc cells, cytotoxicity counterscreen;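 further: potency means the concentration at half of the fitted maximal effect; cells exposed to compounds for 18 to 24 hours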
# ARE-Fluc inh: reduces Nrf2 ARE reporter signal in A549 cells | shares compounds with Nrf2 block | A549 ARE-firefly luciferase reporter, luminescence | Potency, µM (top dose mostly 46.1 µM), without a hit: at the highest dose activity change, negative = inhibition, hits mostly inhibitors | hit rate 74% among 1,400; further: potency means the concentration at half of the fitted maximal effect; nearly all actives have a fitted effect of over 65% in size
# The depositor's hits bear a star; i = inactive; ? = inconclusive; nt = no result shown; ! = a repeat was not active. In the library only some 5.7% were active in any assay of this set; here they are far more common. Unless noted, the call rests on the fitted dose curve; in most records, active means well fitted curve in the direction sought with a large enough effect; inconclusive means small, poorly fitted or top-dose-only effect, or another doubt; inactive means no such curve, though single readings can be large; an effect the other way counts as inactive or inconclusive. Unless noted, on the % scale 0 is the no-effect control and ±100 the full control effect.
SMILES,KB-V1 MDR tox,Giardia killer,A549 tox-1,KB-3-1 tox,PI4K2A inh,Nrf2 block,FLuc counter 3,A549 tox-2,ARE-Fluc inh
Cn1nccc1C(=O)Nc1cc(Cl)ccc1Cl,i,-6,1%,i,5,2.9µM*,-15%,-1%,5.8µM*
O=C(CSc1ncnc2sc3c(c12)CCCC3)c1ccco1,?,3,17%,i,-6,nt,nt,nt,nt
CCC(=O)Nc1ccc(Cl)cc1C(=O)c1ccc[nH]1,nt,nt,nt,nt,-3,nt,nt,nt,nt
Cc1ccc(-c2cc(C(=O)O)c3cc(Br)ccc3n2)o1,?,1,2%,i,-13,8%,nt,nt,nt
COc1ccc(CCNS(=O)(=O)c2cccc(C)c2)cc1OC,?,-1,?,i,3,-20%,nt,nt,nt
CCOC(=O)c1cc(NC(=O)N(C)C2CCCCC2)c(C)nc1C,i,10,-15%,i,3,14%,nt,nt,nt
COc1ccc(NC(=O)c2ccc(Cl)c(S(=O)(=O)N3CC(C)OC(C)C3)c2)cn1 (centres undefined),i,4,-5%,?,1,2.6µM*,1%,-7%,7.3µM*
CN(C)c1ccc(/C=C/c2cc3ccccc3c[n+]2C)cc1,i,nt,nt,0.82µM*,nt,nt,-22%,?,6.5µM*
c1ccc(CN2CCN(c3nc(-c4ccccn4)nc4ccccc34)CC2)cc1,i,18,-9%,i,-3,4%,nt,nt,nt
Cc1ccc(C)c(C(=O)Cn2ncc(Cl)c(Cl)c2=O)c1,?,1,-13%,?,10,6%,nt,nt,nt
CC[n+]1ccccc1/C=C1\Sc2ccc(C)cc2N1C,i,4,?,?,-4,6.5µM*,1%,-28%,2.9µM*
Cc1cc(NS(=O)(=O)C2CCN(C(=O)Cc3ccc(Cl)c(Cl)c3)CC2)no1,nt,nt,nt,nt,5,nt,nt,nt,nt
COC(=O)[C@@]12CCCCC3=C1N(CCC3)C(=O)[C@H]2CC(=O)NCc1cccc(C(F)(F)F)c1,nt,nt,nt,nt,-3,nt,nt,nt,nt
Brc1ccc(-c2ccc(CNCCSc3nnnn3-c3ccccc3)o2)cc1,i,nt,-5%,i,-2,20%,nt,nt,nt
CC(C)n1c(CN(C)Cc2ccccc2)nc2c1c(=O)n(C)c(=O)n2C,?,11,-17%,i,-4,0.46µM*,2%,-3%,4.1µM*
O=C(NCCS(=O)(=O)N1CCCC1)c1ccccc1,i,-1,8%,i,2,5%,nt,nt,nt
CCCCN(C)c1c2c(nc3ncnn13)CCCC2,nt,nt,nt,nt,3,nt,nt,nt,nt
c1ccc(C[n+]2cccc3c4ccccc4ccc32)cc1,i,-18,?,?,4,?,0%,-11%,nt
Fc1ccc(CNc2ncnc3c2cnn3-c2ccccc2)cc1,i,2,0%,i,2,nt,nt,nt,nt
Cc1cc(C)cc(NC(=O)[C@H](Cc2c[nH]c3ccccc23)NC(=O)[C@@H]2Cc3ccccc3CN2)c1,?,4,-1%,i,-1,0%,nt,nt,nt
COc1ccc(-c2cc(C(=O)N3CCCCCC3)c3ccccc3n2)cc1OC,i,nt,nt,i,-5,nt,nt,nt,nt
CN(C)c1ccc(CNC(=O)C2CCCN(S(=O)(=O)c3ccc4c(c3)CCCC(=O)N4)C2)cc1 (centres undefined),nt,nt,0%,nt,-1,5.8µM*,-10%,-1%,?
COc1ccc(-n2nnnc2/C=C/Nc2cc(C(F)(F)F)ccc2OC)cc1,i,7,1%,i,7,-19%,nt,nt,nt
c1cncc(-c2csc(-c3cccnc3)n2)c1,i,6,-1%,i,1,?,nt,nt,nt
O=C(Nc1ccc(Cl)cc1)Nc1ccc(N2CCCC2)c(S(=O)(=O)Nc2ccccc2Cl)c1,?,12,?,?,2,3.3µM*,0%,?,6.5µM*
SMILES,KB-V1 MDR tox,Giardia killer,A549 tox-1,KB-3-1 tox,PI4K2A inh,Nrf2 block,FLuc counter 3,A549 tox-2,ARE-Fluc inh
S=C(NCC1CCCO1)Nc1cccc(Cl)c1 (centres undefined),i,-1,-2%,i,3,2%,nt,nt,nt
COCCn1c(=O)[nH]c2cc(C(=O)N3CCN(c4ccc(Cl)cc4)CC3)ccc2c1=O,?,8,-23%,15µM*!,-16,5.8µM*!,1%,-11%,?
O=C1N(c2ccccc2)C[C@@H]2C[C@@H](c3cc4ccccc4o3)N3CCC[C@@]123,?,13,?,?,1,1.2µM*,-3%,-28%,2.6µM*
COc1ccc2[nH]c(=O)c(CN(Cc3cccs3)C(=S)Nc3cccc(C)c3)cc2c1,?,-4,0%,i,0,2.1µM*,0%,-10%,?
COc1ccc2cc3c(N)nn(C(=O)c4ccccc4Cl)c3nc2c1,?,5,-3%,?,1,9.2µM*,-28%,-20%,?
O=C(COc1ccc(S(=O)(=O)NC2CCCCC2)cc1)N1CCN(c2cccc(Cl)c2)CC1,?,-7,?,13µM*,-5,5.8µM*,-1%,-17%,9.2µM*
CCOC(=O)C1CCCN(C(=O)c2cc3c(Cl)nc4ccccc4c3s2)C1 (centres undefined),i,nt,0%,i,1,5.8µM*,-1%,0%,8.2µM*
O=C(c1ccco1)N1CCN(S(=O)(=O)/C=C/c2ccccc2)CC1,i,3,-10%,i,3,?,nt,nt,nt
